From publication PMC7862700, “An all-to-all approach to the identification of sequence-specific readers for epigenetic DNA modifications on cytosine”

Tests used:
Test in all cases: DAPPL (digital affinity profiling via proximity ligation, sequencing); 10 mM Tris-HCl pH 7.5, 50 mM NaCl, 1 mM DTT, 4% glycerol, room temperature, 30 min; GST-TFs on glutathione beads, 16-mer random dsDNA library, 0.1% formaldehyde crosslink after washing; high values mean tight binding
[1] = molecular target: T1, FEV (Homo sapiens, UniProt Q99581 1-238); settings: protein: recombinant; tags: N-terminal GST; dsDNA, one strand shown
T1 sequence: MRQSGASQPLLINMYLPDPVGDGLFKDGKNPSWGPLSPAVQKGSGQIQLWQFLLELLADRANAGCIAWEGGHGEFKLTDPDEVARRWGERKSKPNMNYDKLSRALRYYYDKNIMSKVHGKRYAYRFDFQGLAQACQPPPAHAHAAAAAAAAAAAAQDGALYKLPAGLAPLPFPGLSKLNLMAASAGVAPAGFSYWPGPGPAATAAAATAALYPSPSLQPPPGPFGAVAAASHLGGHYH
Outline: (§1)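 A tag-only sample was pooled with DNA-barcoded human transcription factors that had been expressed in yeast as GST fusions and captured on glutathione beads. The pools were incubated for 30 min at room temperature with 200 nmole of a random double-stranded 16-mer DNA library in Tris/NaCl/DTT/glycerol buffer, then washed, crosslinked with 0.1% formaldehyde, proximity-ligated (BsaI/T4 ligase, 1 h, 37 °C), PCR-amplified and sequenced on an Illumina NextSeq500. Binding signal is each hexamer's read frequency for a factor divided by its frequency for the tag-only sample.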

[2] = molecular target: ETV5 (Homo sapiens, UniProt P41161 1-510); settings: protein: recombinant; tags: N-terminal GST; dsDNA, one strand shown
Outline: as §1

[3] = molecular target: HSF1 (Homo sapiens, UniProt Q00613 1-529); settings: protein: recombinant; tags: N-terminal GST; chain copies: 3; dsDNA, one strand shown
Outline: as §1

[4] = molecular target: T2, SPIC (Homo sapiens, UniProt Q8N5J4 1-248); settings: protein: recombinant; tags: N-terminal GST; dsDNA, one strand shown
T2 sequence: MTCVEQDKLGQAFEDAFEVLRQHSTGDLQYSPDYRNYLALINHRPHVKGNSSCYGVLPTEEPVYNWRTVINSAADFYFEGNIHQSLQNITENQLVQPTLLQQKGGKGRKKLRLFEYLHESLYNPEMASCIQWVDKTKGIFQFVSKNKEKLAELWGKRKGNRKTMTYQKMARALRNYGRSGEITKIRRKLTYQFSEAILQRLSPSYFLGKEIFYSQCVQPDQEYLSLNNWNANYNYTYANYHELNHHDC
Outline: as §1

[5] = molecular target: ELF4 (Homo sapiens, UniProt Q99607 1-663); settings: protein: recombinant; tags: N-terminal GST; dsDNA, one strand shown
Outline: as §1

[6] = molecular target: T3, ELK4 (Homo sapiens, UniProt P28324-2 1-405); settings: protein: recombinant; tags: N-terminal GST; dsDNA, one strand shown
T3 sequence: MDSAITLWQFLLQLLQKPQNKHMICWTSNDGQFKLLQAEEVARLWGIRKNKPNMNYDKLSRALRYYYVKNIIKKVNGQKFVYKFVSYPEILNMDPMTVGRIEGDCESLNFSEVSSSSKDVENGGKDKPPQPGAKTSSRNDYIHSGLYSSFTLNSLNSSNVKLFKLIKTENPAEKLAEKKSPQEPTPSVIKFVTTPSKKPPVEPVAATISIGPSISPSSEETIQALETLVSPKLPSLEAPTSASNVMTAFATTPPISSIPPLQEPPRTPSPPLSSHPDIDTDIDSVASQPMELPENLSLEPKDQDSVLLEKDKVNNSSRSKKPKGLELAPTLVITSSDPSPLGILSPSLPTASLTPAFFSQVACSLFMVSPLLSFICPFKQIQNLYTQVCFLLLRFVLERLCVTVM
Outline: as §1

[7] = molecular target: T4, ETV2 (Homo sapiens, UniProt O00321 1-342); settings: protein: recombinant; tags: N-terminal GST; dsDNA, one strand shown
T4 sequence: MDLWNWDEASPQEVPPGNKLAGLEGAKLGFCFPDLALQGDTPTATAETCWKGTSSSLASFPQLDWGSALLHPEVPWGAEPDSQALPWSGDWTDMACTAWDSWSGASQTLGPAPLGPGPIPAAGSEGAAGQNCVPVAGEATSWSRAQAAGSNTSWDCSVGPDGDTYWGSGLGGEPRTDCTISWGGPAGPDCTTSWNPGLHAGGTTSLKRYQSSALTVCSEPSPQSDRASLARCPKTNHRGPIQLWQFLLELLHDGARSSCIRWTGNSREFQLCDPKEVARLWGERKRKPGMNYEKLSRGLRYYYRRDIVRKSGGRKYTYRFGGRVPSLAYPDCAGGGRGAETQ
Outline: as §1

[8] = molecular target: T5, ELF3 (Homo sapiens, UniProt P78545 1-371); settings: protein: recombinant; tags: N-terminal GST; dsDNA, one strand shown
T5 sequence: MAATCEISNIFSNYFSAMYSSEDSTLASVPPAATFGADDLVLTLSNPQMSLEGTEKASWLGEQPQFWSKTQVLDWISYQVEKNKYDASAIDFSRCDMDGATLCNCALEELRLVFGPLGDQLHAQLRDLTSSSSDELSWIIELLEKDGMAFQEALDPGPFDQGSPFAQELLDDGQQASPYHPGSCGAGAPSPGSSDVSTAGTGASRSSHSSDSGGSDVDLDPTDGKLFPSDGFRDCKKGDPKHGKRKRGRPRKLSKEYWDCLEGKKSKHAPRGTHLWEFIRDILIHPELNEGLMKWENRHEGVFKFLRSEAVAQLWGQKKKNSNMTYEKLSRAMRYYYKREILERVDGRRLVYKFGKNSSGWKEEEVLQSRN
Outline: as §1

[9] = molecular target: CRX (Homo sapiens, UniProt O43186 1-299); settings: protein: recombinant; tags: N-terminal GST; dsDNA, one strand shown
Outline: as §1

[10] = molecular target: ETV1 (Homo sapiens, UniProt P50549 1-477); settings: protein: recombinant; tags: N-terminal GST; dsDNA, one strand shown
Outline: as §1

[11] = molecular target: T6, ERF (Homo sapiens, UniProt P50548 1-548); settings: protein: recombinant; tags: N-terminal GST; dsDNA, one strand shown
T6 sequence: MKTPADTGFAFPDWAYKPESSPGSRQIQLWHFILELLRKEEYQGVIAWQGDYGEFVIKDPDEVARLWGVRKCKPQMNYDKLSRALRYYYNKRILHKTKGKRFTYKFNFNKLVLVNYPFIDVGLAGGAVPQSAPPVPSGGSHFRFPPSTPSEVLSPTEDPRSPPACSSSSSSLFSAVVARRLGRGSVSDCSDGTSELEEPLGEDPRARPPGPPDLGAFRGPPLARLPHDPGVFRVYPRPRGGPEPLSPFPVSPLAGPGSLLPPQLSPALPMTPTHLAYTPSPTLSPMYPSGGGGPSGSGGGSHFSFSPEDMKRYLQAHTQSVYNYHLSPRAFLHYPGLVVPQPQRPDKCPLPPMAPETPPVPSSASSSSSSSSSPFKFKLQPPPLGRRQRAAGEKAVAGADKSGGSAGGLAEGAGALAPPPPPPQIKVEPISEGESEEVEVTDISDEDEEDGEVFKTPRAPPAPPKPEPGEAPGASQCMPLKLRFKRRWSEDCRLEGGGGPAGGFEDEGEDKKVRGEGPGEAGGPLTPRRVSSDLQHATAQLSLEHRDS
Outline: as §1

[12] = molecular target: T7, ETV3L (Homo sapiens, UniProt Q6ZN32 1-361); settings: protein: recombinant; tags: N-terminal GST; dsDNA, one strand shown
T7 sequence: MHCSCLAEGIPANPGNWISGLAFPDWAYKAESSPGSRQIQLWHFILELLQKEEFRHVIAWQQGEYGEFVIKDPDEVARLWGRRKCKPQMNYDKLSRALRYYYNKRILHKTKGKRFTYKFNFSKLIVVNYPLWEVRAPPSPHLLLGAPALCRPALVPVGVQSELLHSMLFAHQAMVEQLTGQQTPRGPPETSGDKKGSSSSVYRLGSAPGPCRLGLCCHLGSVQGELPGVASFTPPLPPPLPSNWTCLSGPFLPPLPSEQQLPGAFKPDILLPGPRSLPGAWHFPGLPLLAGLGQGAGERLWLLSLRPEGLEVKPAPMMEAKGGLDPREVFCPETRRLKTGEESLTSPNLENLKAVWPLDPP
Outline: as §1

[13] = molecular target: T8, ETS2 (Homo sapiens, UniProt P15036 1-469); settings: protein: recombinant; tags: N-terminal GST; dsDNA, one strand shown
T8 sequence: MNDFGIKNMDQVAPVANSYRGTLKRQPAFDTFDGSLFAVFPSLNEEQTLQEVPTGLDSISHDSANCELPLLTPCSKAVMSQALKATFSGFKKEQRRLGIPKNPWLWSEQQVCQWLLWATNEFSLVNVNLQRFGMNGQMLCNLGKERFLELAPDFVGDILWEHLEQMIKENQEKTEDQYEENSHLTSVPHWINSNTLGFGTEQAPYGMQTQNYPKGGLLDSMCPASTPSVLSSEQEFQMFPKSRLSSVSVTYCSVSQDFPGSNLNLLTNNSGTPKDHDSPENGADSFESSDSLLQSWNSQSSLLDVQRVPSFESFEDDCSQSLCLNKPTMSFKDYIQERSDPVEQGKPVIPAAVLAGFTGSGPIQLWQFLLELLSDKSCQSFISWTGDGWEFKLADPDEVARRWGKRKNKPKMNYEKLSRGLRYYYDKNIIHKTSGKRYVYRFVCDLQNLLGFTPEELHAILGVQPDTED
Outline: as §1

[14] = molecular target: T9, SPDEF (Homo sapiens, UniProt O95238 1-335); settings: protein: recombinant; tags: N-terminal GST; dsDNA, one strand shown
T9 sequence: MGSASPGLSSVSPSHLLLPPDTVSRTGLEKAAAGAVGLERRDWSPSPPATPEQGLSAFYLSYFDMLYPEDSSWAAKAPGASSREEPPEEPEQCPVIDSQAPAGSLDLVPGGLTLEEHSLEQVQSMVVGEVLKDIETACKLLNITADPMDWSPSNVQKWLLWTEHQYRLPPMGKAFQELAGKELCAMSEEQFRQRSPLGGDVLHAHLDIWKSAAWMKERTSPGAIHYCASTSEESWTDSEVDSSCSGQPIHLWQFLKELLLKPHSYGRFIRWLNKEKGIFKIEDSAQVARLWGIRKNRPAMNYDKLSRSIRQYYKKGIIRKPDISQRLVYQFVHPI
Outline: as §1

[15] = molecular target: T10, ETV7 (Homo sapiens, UniProt Q9Y603 1-341); settings: protein: recombinant; tags: N-terminal GST; dsDNA, one strand shown
T10 sequence: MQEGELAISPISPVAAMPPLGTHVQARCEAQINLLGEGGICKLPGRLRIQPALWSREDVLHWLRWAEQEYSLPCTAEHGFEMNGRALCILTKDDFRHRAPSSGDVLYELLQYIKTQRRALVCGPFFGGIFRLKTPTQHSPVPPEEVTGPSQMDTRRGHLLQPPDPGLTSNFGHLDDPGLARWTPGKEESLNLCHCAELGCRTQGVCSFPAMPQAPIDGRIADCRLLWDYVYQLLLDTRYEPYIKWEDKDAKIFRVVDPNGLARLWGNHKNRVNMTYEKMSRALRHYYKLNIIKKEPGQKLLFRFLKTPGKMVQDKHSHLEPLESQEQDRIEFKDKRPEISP
Outline: as §1

[16] = molecular target: T11, ELF5 (Homo sapiens, UniProt Q9UKW6-2 1-255); settings: protein: recombinant; tags: N-terminal GST; dsDNA, one strand shown
T11 sequence: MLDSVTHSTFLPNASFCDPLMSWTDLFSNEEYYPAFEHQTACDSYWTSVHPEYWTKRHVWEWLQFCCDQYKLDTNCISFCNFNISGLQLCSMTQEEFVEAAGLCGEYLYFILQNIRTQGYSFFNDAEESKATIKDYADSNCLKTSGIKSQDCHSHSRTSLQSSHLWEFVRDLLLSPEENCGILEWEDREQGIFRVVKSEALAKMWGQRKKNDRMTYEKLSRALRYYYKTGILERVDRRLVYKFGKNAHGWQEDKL
Outline: as §1

[17] = molecular target: T12, ETV3 (Homo sapiens, UniProt P41162-2 1-143); settings: protein: recombinant; tags: N-terminal GST; dsDNA, one strand shown
T12 sequence: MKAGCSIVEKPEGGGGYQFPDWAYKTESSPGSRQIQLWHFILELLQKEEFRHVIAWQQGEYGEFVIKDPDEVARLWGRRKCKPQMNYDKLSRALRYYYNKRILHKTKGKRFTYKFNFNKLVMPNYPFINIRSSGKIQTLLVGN
Outline: as §1

[18] = molecular target: ETV6 (Homo sapiens, UniProt P41212 1-452); settings: protein: recombinant; tags: N-terminal GST; dsDNA, one strand shown
Outline: as §1

HSF1, sequence (Q00613 whole entry): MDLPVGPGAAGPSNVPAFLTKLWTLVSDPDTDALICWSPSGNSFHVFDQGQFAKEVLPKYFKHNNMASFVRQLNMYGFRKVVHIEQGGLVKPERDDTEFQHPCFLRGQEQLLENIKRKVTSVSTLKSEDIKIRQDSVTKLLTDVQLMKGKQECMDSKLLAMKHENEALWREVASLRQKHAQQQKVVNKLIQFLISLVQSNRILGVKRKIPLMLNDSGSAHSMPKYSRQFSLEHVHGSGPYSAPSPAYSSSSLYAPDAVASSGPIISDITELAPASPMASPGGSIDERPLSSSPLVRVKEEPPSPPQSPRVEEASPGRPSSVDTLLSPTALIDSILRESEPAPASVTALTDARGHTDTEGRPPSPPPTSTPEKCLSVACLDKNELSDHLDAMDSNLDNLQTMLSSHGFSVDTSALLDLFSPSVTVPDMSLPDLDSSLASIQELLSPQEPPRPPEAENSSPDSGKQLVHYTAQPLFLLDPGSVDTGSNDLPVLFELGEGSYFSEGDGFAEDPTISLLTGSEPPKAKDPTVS
ETV5, sequence (P41161 whole entry): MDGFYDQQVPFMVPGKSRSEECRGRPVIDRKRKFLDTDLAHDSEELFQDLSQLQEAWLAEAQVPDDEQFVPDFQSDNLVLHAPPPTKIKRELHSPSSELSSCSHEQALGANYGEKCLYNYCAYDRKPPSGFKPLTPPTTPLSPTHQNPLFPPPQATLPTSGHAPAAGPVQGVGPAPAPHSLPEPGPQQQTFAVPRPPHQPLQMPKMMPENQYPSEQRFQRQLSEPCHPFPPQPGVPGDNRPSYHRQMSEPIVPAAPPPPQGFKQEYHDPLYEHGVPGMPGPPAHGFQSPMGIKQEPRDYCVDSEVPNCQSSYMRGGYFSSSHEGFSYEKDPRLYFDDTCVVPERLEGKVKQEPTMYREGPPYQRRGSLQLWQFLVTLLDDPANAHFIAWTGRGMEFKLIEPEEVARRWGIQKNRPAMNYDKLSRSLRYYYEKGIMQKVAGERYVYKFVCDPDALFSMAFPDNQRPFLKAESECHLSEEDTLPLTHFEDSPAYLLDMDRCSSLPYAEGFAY
CRX, sequence (O43186 whole entry): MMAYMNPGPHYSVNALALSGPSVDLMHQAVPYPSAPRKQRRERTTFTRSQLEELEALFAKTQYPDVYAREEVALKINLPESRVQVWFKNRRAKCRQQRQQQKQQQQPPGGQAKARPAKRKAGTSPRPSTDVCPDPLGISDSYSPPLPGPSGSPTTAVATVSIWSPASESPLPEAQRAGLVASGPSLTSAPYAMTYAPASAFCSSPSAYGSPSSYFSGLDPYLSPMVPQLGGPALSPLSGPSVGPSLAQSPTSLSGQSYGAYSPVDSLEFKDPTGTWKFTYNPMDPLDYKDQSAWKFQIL
ELF4, sequence (Q99607 whole entry): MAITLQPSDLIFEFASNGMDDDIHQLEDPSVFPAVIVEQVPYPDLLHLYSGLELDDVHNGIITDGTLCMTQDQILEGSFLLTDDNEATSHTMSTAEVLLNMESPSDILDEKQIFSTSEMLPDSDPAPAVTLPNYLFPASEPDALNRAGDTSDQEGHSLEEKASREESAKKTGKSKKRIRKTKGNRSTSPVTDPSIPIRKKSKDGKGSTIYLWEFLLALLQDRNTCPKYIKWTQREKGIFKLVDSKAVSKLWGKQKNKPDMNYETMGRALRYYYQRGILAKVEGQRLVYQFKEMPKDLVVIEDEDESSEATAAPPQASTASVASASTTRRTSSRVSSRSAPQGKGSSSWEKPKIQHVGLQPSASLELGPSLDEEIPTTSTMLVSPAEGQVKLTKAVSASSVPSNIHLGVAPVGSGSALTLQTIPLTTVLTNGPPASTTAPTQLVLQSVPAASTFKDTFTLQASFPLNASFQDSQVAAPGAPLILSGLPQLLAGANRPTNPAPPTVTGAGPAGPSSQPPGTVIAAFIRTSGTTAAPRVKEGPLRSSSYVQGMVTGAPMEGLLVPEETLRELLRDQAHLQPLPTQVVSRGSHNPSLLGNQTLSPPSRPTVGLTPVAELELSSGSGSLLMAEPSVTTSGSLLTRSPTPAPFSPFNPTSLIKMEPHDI
ETV6, sequence (P41212 whole entry): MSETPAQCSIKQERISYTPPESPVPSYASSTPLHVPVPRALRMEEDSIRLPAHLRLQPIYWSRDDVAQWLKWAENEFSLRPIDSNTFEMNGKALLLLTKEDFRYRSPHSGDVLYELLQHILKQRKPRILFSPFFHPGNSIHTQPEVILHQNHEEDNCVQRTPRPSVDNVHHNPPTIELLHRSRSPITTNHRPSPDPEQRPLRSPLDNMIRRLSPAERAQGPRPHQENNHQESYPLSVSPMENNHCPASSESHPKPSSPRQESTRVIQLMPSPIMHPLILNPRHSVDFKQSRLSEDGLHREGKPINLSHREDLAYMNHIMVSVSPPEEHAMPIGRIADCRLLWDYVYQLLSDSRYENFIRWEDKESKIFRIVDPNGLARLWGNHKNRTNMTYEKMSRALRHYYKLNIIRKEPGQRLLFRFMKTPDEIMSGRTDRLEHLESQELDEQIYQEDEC
ETV1, sequence (P50549 whole entry): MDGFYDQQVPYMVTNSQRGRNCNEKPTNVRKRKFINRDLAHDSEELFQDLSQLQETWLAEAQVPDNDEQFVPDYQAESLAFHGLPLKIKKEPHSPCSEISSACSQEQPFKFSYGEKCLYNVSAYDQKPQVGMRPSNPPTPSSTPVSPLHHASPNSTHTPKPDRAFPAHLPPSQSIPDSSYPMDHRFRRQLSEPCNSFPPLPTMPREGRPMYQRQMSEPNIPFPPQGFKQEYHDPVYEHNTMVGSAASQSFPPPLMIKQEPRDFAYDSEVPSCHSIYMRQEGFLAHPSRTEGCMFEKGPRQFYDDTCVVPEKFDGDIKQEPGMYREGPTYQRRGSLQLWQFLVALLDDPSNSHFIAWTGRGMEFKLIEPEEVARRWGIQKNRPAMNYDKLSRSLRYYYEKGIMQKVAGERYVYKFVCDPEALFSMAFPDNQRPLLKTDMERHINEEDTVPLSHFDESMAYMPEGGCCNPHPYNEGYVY

In the case of ATTGCC, the binding signal [1] was 1.25 fold enrichment (6-mer frequency, TF over GST control), the binding signal [2] was 1.28 fold enrichment (6-mer frequency, TF over GST control) and the binding signal [3] was 1.09 fold enrichment (6-mer frequency, TF over GST control). For the same sequence, the binding signal [4] was 1.29 fold enrichment (6-mer frequency, TF over GST control), the binding signal [5] was 1.3 fold enrichment (6-mer frequency, TF over GST control) and the binding signal [6] was 1.14 fold enrichment (6-mer frequency, TF over GST control). The binding signal [7] was 1.12 fold enrichment (6-mer frequency, TF over GST control), the binding signal [8] was 1.24 fold enrichment (6-mer frequency, TF over GST control) and the binding signal [9] was 1.09 fold enrichment (6-mer frequency, TF over GST control). For the same sequence, the binding signal [10] was 1.2 fold enrichment (6-mer frequency, TF over GST control), the binding signal [11] was 1.15 fold enrichment (6-mer frequency, TF over GST control) and the binding signal [12] was 1.34 fold enrichment (6-mer frequency, TF over GST control). For the same sequence, the binding signal [13] was 1.25 fold enrichment (6-mer frequency, TF over GST control), the binding signal [14] was 1.18 fold enrichment (6-mer frequency, TF over GST control) and the binding signal [15] was 1.22 fold enrichment (6-mer frequency, TF over GST control). For the same sequence, the binding signal [16] was 1.22 fold enrichment (6-mer frequency, TF over GST control), the binding signal [17] was 1.31 fold enrichment (6-mer frequency, TF over GST control) and the binding signal [18] was 1.26 fold enrichment (6-mer frequency, TF over GST control).
